High-throughput results as filed in PubChem.
A selection: hits, their analogues and other compounds. The true share with any hit is near 11%.
NIH3T3 tox = cytotoxic compounds in NIH 3T3 cells; NIH 3T3 viability, CellTiter-Glo ATP luminescence, 48-72 h; Potency, µM (doses to about 96.7 µM), without a hit: top-dose activity change, negative = cytotoxicity, most hits filed as inhibitors; hit rate 4.3% among 94,000; also: nearly all actives have a fitted effect of over 55% in size
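Luminescent ATP readout (CellTiter-Glo, 10 min RT) after 48 or 72 hr compound exposure of NIH 3T3 cells seeded at 400 cells/well in 1536-well format; quantitative HTS.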
HEK293 tox = kills HEK 293 cells. HEK 293 viability, ATP luminescence (CellTiter-Glo), 48-72 h. Potency, µM (highest dose often 115 µM), inactives show top-dose activity change, negative = cytotoxicity, most hits filed as inhibitors. hit rate 6.6% among 94,000; also: nearly all actives have a fitted effect of over 60% in size
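Cytotoxicity was scored by loss of ATP-coupled luminescence (CellTiter-Glo) in HEK 293 cells. Compound treatment ran 48 or 72 hr at 37 degree Celsius, 5% CO2, 95% humidity.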
Luciferase inh = blocks purified firefly luciferase enzyme activity | hit rate 2.5% among 76,000 | P08659 | purified P. pyralis luciferase, luminescence, biochemical | Potency, µM (doses to about 115 µM), most hits filed as inhibitors; also: nearly all actives have a fitted effect of over 65% in size
Target sequence (P08659 whole entry, looked up): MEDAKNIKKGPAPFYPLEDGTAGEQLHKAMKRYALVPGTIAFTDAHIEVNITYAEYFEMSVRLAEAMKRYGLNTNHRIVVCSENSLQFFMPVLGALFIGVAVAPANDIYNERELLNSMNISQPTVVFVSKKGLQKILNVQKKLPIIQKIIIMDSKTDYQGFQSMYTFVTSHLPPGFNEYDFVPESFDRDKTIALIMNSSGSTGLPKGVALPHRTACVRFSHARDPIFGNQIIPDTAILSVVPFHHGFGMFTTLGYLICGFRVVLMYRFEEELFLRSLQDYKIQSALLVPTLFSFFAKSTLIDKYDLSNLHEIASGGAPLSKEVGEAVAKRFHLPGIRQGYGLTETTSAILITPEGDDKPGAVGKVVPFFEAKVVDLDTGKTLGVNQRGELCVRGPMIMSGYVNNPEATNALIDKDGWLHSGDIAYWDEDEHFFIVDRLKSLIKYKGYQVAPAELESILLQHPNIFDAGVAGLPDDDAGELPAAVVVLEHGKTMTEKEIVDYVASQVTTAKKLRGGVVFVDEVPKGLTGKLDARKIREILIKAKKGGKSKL
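Luminescence read by CCD imager after adding enzyme (10nM final) to wells holding compound, titrated in qHTS. Substrates 10uM each D-luciferin and ATP; buffer 50mM Tris acetate pH 7.5, 10mM Mg acetate, Tween-20, BSA.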
NPR1 antag = human Npr1 receptor antagonism. AID 1347048. P16066. hit rate 1.6% among 76,000. HEK293 hNpr1 GloSensor cGMP, ANP-stimulated luminescence. Potency, µM (top dose mostly 46.3 µM), inactives show top-dose activity change, negative = inhibition, most hits filed as inhibitors; calls by dose curve; also: nearly all actives have a fitted effect of over 60% in size
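Compound pre-incubated 30 min at room temperature on GloSensor-loaded HEK293 cells stably carrying hNpr1 and the pGS-40F cGMP biosensor. Stimulation uses hNppA at 0.1 nM final; luminescence is taken at baseline and 20 min post-agonist.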
* = called active by the depositor; i = inactive; u = inconclusive; x = not tested or not shown; ! = not confirmed by another sample; [ ] = dose if it differs, or a comment. Unless noted, calls follow the shape of the dose curve; as a rule, active = well fitted curve in the direction sought with a large enough effect; inconclusive = small, poorly fitted or top-dose-only effect, or another doubt; inactive = no such curve, though single readings can be large; an effect the other way counts as inactive or inconclusive. % is scaled to controls: 0 for no effect and ±100 for the full control effect; potency is read from the fitted curve at half-maximal effect.

SMILES	NIH3T3 tox	HEK293 tox	Luciferase inh	NPR1 antag
Clc1ccc(NCCN2CCCC2)cc1	-4.2%[174 µM]	-23.8%[230 µM]	x	x
O=C(NC1CCCCC1)c1nc2sccn2c1-c1ccc(C(F)(F)F)cc1	39.8µM*	u	x	x
COc1ccc(-c2cccc(C(=O)NCc3ccc(C(F)(F)F)cc3)c2)nn1	u	39.8µM*	x	x
CC(C)CNC(=O)c1ccc2nnc(-c3cccnc3)n2c1	-9.2%[138 µM]	4.0%[172 µM]	x	x
C=CCCC(CN1CCCOCC1)Oc1ncc(C)c(N(C)C)n1 (stereo unspecified)	-22.1%	u	i	-6.7%
COC1CN(C2CCN(C(=O)c3ccncc3)CC2)C12CCOCC2 (stereo unspecified)	-9.5%	0.8%	x	x
COc1ccc(Nc2ccnc(N3CCC(C(=O)NCc4ccccc4OC)CC3)n2)cc1	31.6µM*	28.2µM*	x	x
O=C1CC2(CCN(C(=O)C3CCCN3[S+](=O)([O-])c3cccs3)CC2)Oc2ccccc2N1 (stereo unspecified)	-22.3%	u	x	x
O=C(NCCc1cnc[nH]1)c1ccc(-c2ncc3cnc(-c4cccc(F)c4)cn23)cc1	50.1µM*	89.1µM*	i	2.2%[70.6 µM]
Cc1ccc(C(=O)NC[C@@H]2CC[C@H]3C[C@@H]2C3(C)C)cc1	u	u	i	5.7%[70.6 µM]
CNC(=O)c1cc(-c2ccccc2O)cc2c1OCCN2Cc1cccnc1	u	-21.9%[172 µM]	i	-19.7%[70.6 µM]
Cc1cc(C)cc(C(=O)N2CCCN(C)c3ccccc32)c1	u	39.8µM*	i	-0.6%
CC(C)(Oc1nn(Cc2cccc(Cl)c2)c2ccccc12)C(=O)NCc1cnccn1	u	89.1µM*	i	-23.3%[70.6 µM]
COCCCNC(=O)c1cccc(-c2ccc(OC)nn2)c1	-15.1%[138 µM]	-3.6%[172 µM]	x	x
O=C(NCC1CCN(c2cc(-c3ccc(F)cc3)[nH]n2)CC1)c1n[nH]c2c1CCCC2	35.5µM*	39.8µM*	u	u
Cc1ccc2nc(C3CCCN(Cc4cccc(-c5cccnc5)c4)C3)[nH]c(=O)c2c1 (stereo unspecified)	u	31.6µM*!	i	-25.7%
COc1ccc(Cn2c3c(c(=O)n2Cc2ccccc2)CCN(CC2CCOC2)C3)cc1 (stereo unspecified)	28.2µM*	-29.1%[172 µM]	i	-19.8%[70.6 µM]
CN(C)C(=O)[C@@H]1CCCN1c1nccc(Nc2ccccc2Cl)n1	-34.8%[138 µM]	u	x	x
Clc1ccc(-c2ccc(CN3CC[C@H]4CC[C@@H](C3)N4)o2)cc1	28.2µM*	28.2µM*	u	-11.8%
O=C(Cc1ccc(N(Cc2ccccc2)C(=O)c2ccco2)cc1)NCc1ccc(F)cc1	u	39.8µM*	i	-12.8%
Cc1noc(C)c1S(=O)(=O)N[C@@H]1C[C@H](Cn2cc(-c3cccnc3)nn2)[C@@H](O)[C@H]1O	22.4µM*	39.8µM*	i	-1.7%
O=C(c1n[nH]c2ccccc12)N1CC(Oc2ccccc2-c2nc(-c3ccccc3)no2)C1	-26.4%	-15.8%	i	-1.9%
COc1ccc(C(=O)N2CCCn3nc(C)c(-c4ccccc4-c4ccccc4)c32)cc1	u	35.5µM*	i	-21.8%[70.6 µM]
CC(=O)Nc1ccc(CC(=O)NCCc2noc(-c3ccccc3)n2)cc1	-17.0%	i	x	x
O=C(NC1CC1)c1nc(-c2ccc(F)cc2)c2ccccn12	u	89.1µM*!	i	-1.2%[70.6 µM]
SMILES	NIH3T3 tox	HEK293 tox	Luciferase inh	NPR1 antag
Oc1ccc(-c2cc3c(cn2)CN(Cc2ccccc2)CCN3)cc1F	u	u	25.1µM*	-2.1%[70.6 µM]
COc1cccc(-c2cc3c(ccn3C(C)C)c(C(=O)NCc3c(C)cc(C)[nH]c3=O)n2)c1	u	u	i	-0.6%
COc1ccc(-c2ccnc(-c3nnc(C)n3C3CCCCC3)c2)cc1OC	u	u	i	-2.2%[70.6 µM]
CC1CCC2(CC1)NC(=O)N(CC(=O)Nc1ccc(Cl)cc1)C2=O (stereo unspecified)	11.2µM*	u	i	1.3%
O=C(CCC1CCN(C(=O)c2ccccc2)CC1)NCCCN1CCCc2ccccc21	u	u	i	-29.5%
O=C1Cc2c(-c3ccccc3)n[nH]c2CN1CCc1ccncc1	u	2.8%[172 µM]	i	-2.0%[70.6 µM]
CNC(=O)[C@@H]1C[C@H](Oc2ccccc2)CN1C1CCN(Cc2cccc(C#N)c2)CC1	-30.2%	u	x	x
Cc1ccccc1C(=O)N1CCC(N2C(=O)c3c(c(C)nn3-c3ccccc3)C2C(C)C)C1 (stereo unspecified)	u	39.8µM*	x	x
COc1ccc(Nc2ccnc(N3CCN(C(=O)c4ccc(C)cc4)CC3)n2)cc1	31.6µM*	12.6µM*	x	x
COc1cccc(C(=O)NCCNC(=O)c2cccc(-c3ccc(SC)cc3)c2)c1	-11.0%	u	x	x
Cc1nn(-c2ccccc2)c2c1C(C(C)C)N(C1CCCN(C(=O)c3ccccc3F)C1)C2=O (stereo unspecified)	u	35.5µM*	x	x
COc1ccc(-c2noc([C@@H]3CCCN3C(=O)COc3cccc(C)c3)n2)cc1	u	u	i	-17.0%
COCc1nc2nc(-c3ccccc3)c(-c3ccc(N4CCN(C)CC4)nc3)cc2n1C	u	u	u	14.1µM*
COc1ccccc1-c1cccc(C(=O)N2CCN(C(=O)N(C)C)CC2)c1	-21.3%	u	x	x
Cc1ncc2n1C(=O)N(C1CCN(Cc3ccnn3C)CC1)C2	2.2%[138 µM]	-0.8%[172 µM]	i	-6.5%[70.6 µM]
COc1ccc(S(=O)(=O)NC[C@@H]2C=C(C)[C@H](CC(=O)NCc3ccc(C#N)cc3)C[C@H]2C(C)C)cc1	25.1µM*	u	i	-9.0%
O=C(Cc1ccccc1F)NC1CCN(c2cc(-c3cccs3)[nH]n2)C1 (stereo unspecified)	u	15.8µM*	i	-17.9%
COc1ccc(NC(=O)c2cc3n(n2)CC(c2ccc4c(c2)OCO4)OC3)cc1 (stereo unspecified)	u	44.7µM*	u	11.2µM*
COc1ccc(-c2cc(C[C@H]3CNCC[C@H]3CC(=O)N3CCN(C)CC3)no2)cc1	u	-27.2%[172 µM]	i	-5.5%[70.6 µM]
CC1=C[C@@H](CNS(=O)(=O)c2ccccc2)[C@H](C(C)C)C[C@H]1CC(=O)NCc1ccc(C#N)cc1	u	u	i	-7.2%
O=C(c1ccccc1OCC1CCCN(Cc2ccncc2F)C1)N1CCCCC1 (stereo unspecified)	-29.2%	-26.2%	i	-10.2%
O=C(c1ccccc1F)N1CCC2(CC1)C(=NC1CCCC1)NC(=O)N2c1cccnc1	35.5µM*	i	x	x
C[S+](=O)([O-])c1ccc(-c2cnc3[nH]cc(CC(=O)N4CCOCC4)c3c2)cc1	44.7µM*	-3.1%[172 µM]	i	-0.1%[70.6 µM]
CCCCc1cc(C[C@H]2CNCC[C@H]2CC(=O)Nc2ccccc2)no1	u	63.1µM*	i	-9.3%[70.6 µM]
Cc1noc(C)c1-c1cc2cc(C(C)C)oc2c(NCCN(C)C)n1	44.7µM*	70.8µM*	i	6.7%[70.6 µM]
O=C(C1CCN(c2nccc(Nc3ccccc3F)n2)CC1)N1CCOCC1	-29.1%	-18.3%	x	x
Fc1ccc(-c2cnc3n2C[C@H](CNCC2CCCCC2)OC3)cc1	u	u	i	-14.9%[70.6 µM]
